From PubChem BioAssay AID1159580 (chemical genetic matrix, 2015)
In all, about 5,500 compounds went through this assay and about 2,000 (36%) were called active. Roughly 18% stayed inconclusive and do not appear here. Cut-off read from the data, not from the text of the source: active = normalized growth mostly below about 0.91 (no sharp cut-off); inconclusive = no clear call, values can overlap the other calls; inactive = mostly above about 0.92. This is one part of the list.

Assay: chemical genetic growth profiling, strain panel (AID 1159580);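 note: tested at 20 µM; growth read once vehicle control cultures reached saturation at 30 °C; 1 = growth at the plate median or of vehicle wells; lower values mean less growth of the strain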
Conditions: growth OD

Measured: normalized growth

O=C(NCO)c1cccnc1
inactive: S. cerevisiae deletion strains, locus YJR075W, strain HOC1, active compounds read low 0.992 | S. cerevisiae deletion strains, locus YKL009W, strain mrt4, active compounds read low 0.984 | S. cerevisiae deletion strains, locus YKL068W, active compounds read low 0.974 | S. cerevisiae deletion strains, locus YKL085W, strain MDH1 (second series), active compounds read low 1 | S. cerevisiae deletion strains, locus YKL085W, strain MDH1, active compounds read low 1 | S. cerevisiae deletion strains, locus YKL160W, strain elf1, active compounds read low 1.01 | S. cerevisiae deletion strains, locus YKL190W, strain CNB1, active compounds read low 0.997 | S. cerevisiae deletion strains, locus YKR001C, strain vps1, active compounds read low 0.99 | S. cerevisiae deletion strains, locus YKR026C, strain gcn3, active compounds read low 1.01 | S. cerevisiae deletion strains, locus YKR091W, strain srl3, active compounds read low 1 | S. cerevisiae deletion strains, locus YLL001W, strain dnm1, active compounds read low 0.992 | S. cerevisiae deletion strains, locus YLL026W, active compounds read low 1 | S. cerevisiae deletion strains, locus YLL041C, strain sdh2, active compounds read low 1.01 | S. cerevisiae deletion strains, locus YLR027C, strain aat2, active compounds read low 1.01 | S. cerevisiae deletion strains, locus YLR039C, strain RIC1, active compounds read low 0.939 | S. cerevisiae deletion strains, locus YLR058C, strain SHM2, active compounds read low 0.986 | S. cerevisiae deletion strains, locus YLR102C, strain apc9, active compounds read low 0.985 | S. cerevisiae deletion strains, locus YLR113W, strain HOG1, active compounds read low 0.997 | S. cerevisiae deletion strains, locus YLR221C, strain rsa3, active compounds read low 1.01 | S. cerevisiae deletion strains, locus YLR258W, strain gsy2, active compounds read low 1.01 | S. cerevisiae deletion strains, locus YLR262C, strain YPT6 (second series), active compounds read low 0.995 | S. cerevisiae deletion strains, locus YLR262C, strain YPT6, active compounds read low 0.954 | S. cerevisiae deletion strains, locus YLR268W, strain sec22, active compounds read low 0.993 | S. cerevisiae deletion strains, locus YLR320W, strain mms22, active compounds read low 1 | S. cerevisiae deletion strains, locus YLR330W, strain CHS5, active compounds read low 0.981 | S. cerevisiae deletion strains, locus YLR342W, strain FKS1 (second series), active compounds read low 1.01 | S. cerevisiae deletion strains, locus YLR342W, strain FKS1, active compounds read low 1.01 | S. cerevisiae deletion strains, locus YLR357W, strain rsc2, active compounds read low 0.974 | S. cerevisiae deletion strains, locus YLR370C, strain arc18, active compounds read low 1.01 | S. cerevisiae deletion strains, locus YLR371W, strain rom2, active compounds read low 0.971 | S. cerevisiae deletion strains, locus YLR384C, strain iki3, active compounds read low 0.997 | S. cerevisiae deletion strains, locus YLR418C, strain cdc73, active compounds read low 1.03 | S. cerevisiae deletion strains, locus YML016C, strain PPZ1, active compounds read low 0.998 | S. cerevisiae deletion strains, locus YML032C, strain rad52, active compounds read low 0.975 | S. cerevisiae deletion strains, locus YML120C, strain ndi1, active compounds read low 1.01 | S. cerevisiae deletion strains, locus YML124C, strain tub3, active compounds read low 1 | S. cerevisiae deletion strains, locus YMR058W, strain fet3, active compounds read low 1 | S. cerevisiae deletion strains, locus YMR078C, strain ctf18, active compounds read low 0.993 | S. cerevisiae deletion strains, locus YMR125W, strain sto1, active compounds read low 0.997 | S. cerevisiae deletion strains, locus YMR129W, active compounds read low 0.987 | S. cerevisiae deletion strains, locus YMR205C, strain PFK2, active compounds read low 0.992 | S. cerevisiae deletion strains, locus YMR223W, strain ubp8, active compounds read low 0.988 | S. cerevisiae deletion strains, locus YMR231W, strain pep5, active compounds read low 1.01 | S. cerevisiae deletion strains, locus YMR263W, strain SAP30, active compounds read low 0.999 | S. cerevisiae deletion strains, locus YMR307W, strain GAS1, active compounds read low 1.08 | S. cerevisiae deletion strains, locus YNL067W, strain RPL9B, active compounds read low 0.995 | S. cerevisiae deletion strains, locus YNL071W, strain lat1, active compounds read low 1.02 | S. cerevisiae deletion strains, locus YNL128W, strain TEP1, active compounds read low 0.999 | S. cerevisiae deletion strains, locus YNL153C, strain GIM3, active compounds read low 1 | S. cerevisiae deletion strains, locus YNL183C, strain NPR1, active compounds read low 0.92 | S. cerevisiae deletion strains, locus YNL209W, strain ssb2, active compounds read low 0.999 | S. cerevisiae deletion strains, locus YNL233W, strain BNI4, active compounds read low 1.01 | S. cerevisiae deletion strains, locus YNL248C, strain rpa49, active compounds read low 1 | S. cerevisiae deletion strains, locus YNL250W, strain rad50, active compounds read low 0.983 | S. cerevisiae deletion strains, locus YNL271C, strain bni1, active compounds read low 0.978 | S. cerevisiae deletion strains, locus YNL298W, strain CLA4, active compounds read low 0.996 | S. cerevisiae deletion strains, locus YNL307C, strain MCK1, active compounds read low 0.993 | S. cerevisiae deletion strains, locus YNL322C, strain KRE1 (second series), active compounds read low 1.01 | S. cerevisiae deletion strains, locus YNL322C, strain KRE1, active compounds read low 0.986 | S. cerevisiae deletion strains, locus YNR049C, strain mso1, active compounds read low 1.01 | S. cerevisiae deletion strains, locus YNR052C, strain pop2, active compounds read low 0.984 | S. cerevisiae deletion strains, locus YOL006C, strain TOP1, active compounds read low 0.997 | S. cerevisiae deletion strains, locus YOL012C, strain htz1 0.887 | S. cerevisiae deletion strains, locus YOL147C, strain pex11, active compounds read low 0.988 | S. cerevisiae deletion strains, locus YOR001W, strain rrp6, active compounds read low 0.999 | S. cerevisiae deletion strains, locus YOR061W, strain CKA2, active compounds read low 0.991 | S. cerevisiae deletion strains, locus YOR069W, strain VPS5, active compounds read low 0.989 | S. cerevisiae deletion strains, locus YOR070C, strain gyp1, active compounds read low 1 | S. cerevisiae deletion strains, locus YOR080W, strain dia2, active compounds read low 1 | S. cerevisiae deletion strains, locus YOR083W, strain WHI5, active compounds read low 1 | S. cerevisiae deletion strains, locus YOR106W, strain vam3, active compounds read low 1.02 | S. cerevisiae deletion strains, locus YOR136W, strain idh2, active compounds read low 0.982 | S. cerevisiae deletion strains, locus YOR144C, strain elg1, active compounds read low 0.978 | S. cerevisiae deletion strains, locus YOR184W, strain ser1, active compounds read low 0.959 | S. cerevisiae deletion strains, locus YOR231W, strain MKK1, active compounds read low 0.98 | S. cerevisiae deletion strains, locus YOR265W, strain rbl2, active compounds read low 1.01 | S. cerevisiae deletion strains, locus YOR270C, strain vph1, active compounds read low 1.02 | S. cerevisiae deletion strains, locus YOR290C, strain snf2, active compounds read low 0.943 | S. cerevisiae deletion strains, locus YOR316C, strain cot1, active compounds read low 0.997 | S. cerevisiae deletion strains, locus YPL051W, strain arl3, active compounds read low 1 | S. cerevisiae deletion strains, locus YPL055C, strain LGE1, active compounds read low 1.02 | S. cerevisiae deletion strains, locus YPL078C, strain atp4, active compounds read low 1.01 | S. cerevisiae deletion strains, locus YPL106C, strain sse1, active compounds read low 0.998 | S. cerevisiae deletion strains, locus YPL240C, strain hsp82, active compounds read low 1.02 | S. cerevisiae deletion strains, locus YPL241C, strain CIN2, active compounds read low 0.958 | S. cerevisiae deletion strains, locus YPL256C, strain CLN2, active compounds read low 0.985 | S. cerevisiae deletion strains, locus YPR119W, strain clb2, active compounds read low 0.986 | S. cerevisiae deletion strains, locus YPR141C, strain kar3, active compounds read low 0.992 | S. cerevisiae deletion strains, locus YPR163C, strain tif3, active compounds read low 0.989 | S. cerevisiae deletion strains, locus YPR167C, strain met16, active compounds read low 1 | S. cerevisiae deletion strains, strain wtn01, active compounds read low 0.996 | S. cerevisiae strains, strain wild type, active compounds read low 0.986
